Data as given in PubChem BioAssay.
Calls of active or inactive are those of the source.

Test system: PRMT1 (protein arginine N-methyltransferase 1)
Test: PRMT1 binders on small-molecule microarrays, primary screen, biochemical, small-molecule microarray, 635 nm fluorescence (AID 1088);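 further: binding of Prmt1 protein to compounds spotted on small-molecule microarray slides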
Conditions: small-molecule microarray binding, higher = more signal

Composite z-score, 0.442:
Cc1cc(C)c(C(O)C2C=CC3C(=O)NC(=O)C3N2Nc2ccccn2)c(C)c1 (configuration not stated)

Composite z-score, -0.456:
CCN(CC)c1ccc(N2CC=CC34O[C@@H]5C=CCOC(=O)[C@@H]5[C@H]3C(=O)N(CCCCCO)[C@@H]4C2=O)cc1 (some centres not stated)

Composite z-score, 0.594:
CC(C)C(O)C1C=CC2C(=O)N(C)C(=O)C2N1N1CCCCC1 (configuration not stated)

Composite z-score, 0.859:
CC(C)NC(=O)[C@@]1(c2ccc([N+](=O)[O-])cc2)CC(=O)N(C(C)C)[C@@H]1c1ccc(CO)cc1

Composite z-score, 1.57:
O=C1O[C@@H](c2ccccc2)[C@@H](c2ccccc2)N2[C@@H](c3ccc(O)cc3)[C@]3(C(=O)Nc4ccc(C#CCCO)cc43)[C@@H](C(=O)O)[C@H]12

Composite z-score, -0.0091:
C=CCC(OC(C)=O)[C@@H]1[C@@H](N(Cc2ccc(-c3cccc(C(F)(F)F)c3)o2)C(=O)Cc2ccc(OC)cc2)c2cc(OCCCO)ccc2N1C(=O)Cc1ccc(OC)cc1 (some centres not stated)

Composite z-score, 1.56:
C[n+]1ccc2ccc(O)cc2c1
C=C(CCCC)/C(=C/C[C@H](OC(C)=O)c1ccc(CO)o1)c1cc(C(=O)OC)ccc1OC
COCCOC(=O)N1C(=O)[C@@]2(c3cc(C#Cc4ccc(OC)cc4)ccc31)[C@H](c1ccc(OCCO)cc1)N1[C@H](c3ccccc3)[C@H](c3ccccc3)OC(=O)[C@H]1[C@@H]2C(=O)N1CCc2cc(OC)c(OC)cc2C1

Test system: not listed separately
Test: yeast growth modulation, basal conditions, primary screen, YJM789 clinical isolate, OD600, 24 h (AID 1089);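 further: growth of clinical yeast isolate S. cerevisiae YJM 789 seeded 1000 cells per well; test concentration not given here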
Conditions: S. cerevisiae YJM789 growth, higher = more signal, called active from +8 up or from −8 down

z-score, inactive:
O=C1c2ccccc2[C@](Cc2ccccc2I)(C(=O)O)[C@H](c2ccc(CO)cc2)N1Cc1ccccc1C(F)(F)F 0.817
C=CCN1C(=O)[C@@]2(O[C@@H](CCO)[C@H]([Si](C)(C)c3ccc(OC)cc3)[C@H]2C)c2cc(NC(C)=O)ccc21 0.0173
O=C1O[C@@H](c2ccccc2)[C@@H](c2ccccc2)N2[C@@H](c3ccc(O)cc3)[C@]3(C(=O)Nc4ccccc43)[C@@H](C(=O)NC[C@H](O)c3ccccc3)[C@H]12 0.3
C=C(CCCC)C(=O)CC[C@@H](OC(=O)c1ccccc1-c1ccccc1C(=O)O)c1ccc(CO)o1 -0.516
COCCOC(=O)N1C(=O)[C@@]2(c3cc(C#CCCO)ccc31)[C@H](c1ccc(O)cc1)N1[C@H](c3ccccc3)[C@H](c3ccccc3)OC(=O)[C@H]1[C@@H]2C(=O)N1CCCCCCC1 0.616
O=C(NCC(O)CO)[C@]1(CCS(=O)(=O)c2ccccc2)N=C(c2ccc(OCCCO)cc2)O[C@@H]1c1ccccc1 (some centres not stated) -0.59
CC(C)NC(=O)[C@@H]1c2ccccc2C(=O)N(C2CCCCC2)[C@H]1c1ccc(CO)cc1 -0.455
NC(=O)NCC#Cc1ccc2c(c1)[C@]1(C(=O)N2)[C@H](C(=O)NC[C@H](O)c2ccccc2)[C@H]2C(=O)O[C@H](c3ccccc3)[C@H](c3ccccc3)N2[C@@H]1c1ccccc1OCCO 1.41
CN1C(=O)C2C(C1=O)C1C=C(c3ccc(CO)cc3)C2C(C2CC2)N1Cc1cc2c(cc1Br)OCO2 (configuration not stated) -3.93
O=C1OCCC/C=C\[C@H]2OC34C=CCN(Cn5nnc6ccccc65)C(=O)[C@H]3N(CCCO)C(=O)[C@@H]4C12 (some centres not stated) -0.57
CC(C)N1C(=O)c2ccccc2[C@](C)(C(=O)NC2CC2)[C@@H]1c1ccc(CO)cc1 -0.0975
O=C1C2C=CC(C(O)CCc3ccccc3)N(Nc3ccccc3)C2C(=O)N1c1ccccc1 (configuration not stated) 0.655
O=C1O[C@H](c2ccccc2)[C@H](c2ccccc2)N2[C@H]1[C@@H](C(=O)N1CCCCCCC1)[C@]1(C(=O)Nc3ccc(C#CC4=CCCCC4)cc31)[C@H]2c1ccc(O)cc1 -0.177
CC(C)OC(=O)C1=CCC(c2cccc(Cl)c2)O1 (configuration not stated) -3.2
C=CCN1C(=O)[C@@]2(O[C@@H](CCO)[C@H]([Si](C)(C)c3ccc(OC)cc3)[C@H]2C)c2cc(N3C(=O)COc4ccccc43)ccc21 1.64
C=CCC(OC(C)=O)[C@@H]1[C@@H](N(Cc2ccc(-c3ccccc3)cc2)C(=O)c2ccc(C)cc2)c2cc(OCCCO)ccc2N1C(=O)c1ccc2ccccc2n1 (some centres not stated) -2.47
COCCOC(=O)N1C(=O)[C@@]2(c3cc(C#CC4=CCCCC4)ccc31)[C@H](c1ccc(OCCO)cc1)N1[C@H](c3ccccc3)[C@H](c3ccccc3)OC(=O)[C@H]1[C@@H]2C(=O)Nc1nc2ccccc2s1 1.09

z-score, active:
CCOC(=O)C=Cc1cccc(OC)c1O -9.3
